# Assay outcomes from PubChem BioAssay.
# A selection: hits, their analogues and other compounds. The true share with any hit is near 2.9%.
# Fam108B inh: mouse Fam108B serine hydrolase inhibitors, primary screen, counter-screen for RBBP9 inhibitor project, biochemical, fluorescence polarization. recombinant Fam108B, FP-Rh probe fluorescence polarization. AID 1947, 2009. inhibition, % at 9.51 µM. 300,000 compounds, 0.33% hits;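 active means inhibition above the screen mean inhibition plus 3 SD, computed separately per campaign, cut at about 18% in these data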;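 further: inhibitors lower polarization as less probe binds the enzyme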
# pPAFAH FP inh: pPAFAH enzyme inhibitors, primary screen, biochemical, fluorescence polarization, human. recombinant pPAFAH, FP-rhodamine probe fluorescence polarization. Platelet-activating factor acetylhydrolase (Homo sapiens), Q13093. 330,000 compounds, 1.5% hits. inhibition, % at 3.39 µM;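 active means inhibition above the mean inhibition across the screen plus 3 SD, cut at about 25% in these data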;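 further: inhibitors block binding of the rhodamine activity-based probe so polarization drops; 0% = enzyme with DMSO and 100% = wells lacking pPAFAH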
# PAFAH2 FP inh: PAFAH2 enzyme inhibitors, primary screen, biochemical, fluorescence polarization, human | Platelet-activating factor acetylhydrolase 2, cytoplasmic (Homo sapiens), Q99487 | recombinant PAFAH2, FP-rhodamine activity probe | inhibition, % at 3.39 µM | 340,000 compounds, 0.99% hits;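 active means inhibition above the mean over all tested compounds plus 3 SD, cut at about 30% in these data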;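 further: inhibitors block probe labeling of enzyme so polarization drops; 0% = enzyme with DMSO and 100% = wells lacking PAFAH2 protein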
# PME-1 inh: PME-1 inhibitors via competitive probe labeling, primary screen, biochemical, fluorescence polarization, FP-Rh probe, HTS | recombinant PME-1 | inhibition, % at 5.9 µM | 320,000 compounds, 0.53% hits | AID 2130, 2009;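 active means inhibition above the campaign mean of all compounds plus 3 SD, cut at about 26% in these data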;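 further: competitive labeling of PME-1 active site by serine hydrolase directed probe; 0% = PME-1 with DMSO and 100% = wells lacking PME-1 enzyme; inhibitors block probe labeling so polarization falls and inhibition rises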
# Target sequence (Q9Y570 whole entry, looked up): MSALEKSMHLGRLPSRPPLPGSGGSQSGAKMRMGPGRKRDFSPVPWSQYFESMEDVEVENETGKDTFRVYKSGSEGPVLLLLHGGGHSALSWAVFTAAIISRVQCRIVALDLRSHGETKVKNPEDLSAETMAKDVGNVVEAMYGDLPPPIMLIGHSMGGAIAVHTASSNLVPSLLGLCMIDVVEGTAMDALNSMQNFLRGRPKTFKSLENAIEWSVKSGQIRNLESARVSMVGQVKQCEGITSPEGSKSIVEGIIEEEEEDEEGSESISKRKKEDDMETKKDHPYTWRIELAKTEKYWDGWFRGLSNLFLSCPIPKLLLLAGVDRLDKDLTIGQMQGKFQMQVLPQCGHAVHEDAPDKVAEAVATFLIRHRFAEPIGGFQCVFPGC
# PAFAH1B3 FP inh: PAFAH1B3 enzyme inhibitors, primary screen, biochemical, fluorescence polarization, human; inhibition, % at 3.39 µM; 340,000 compounds, 0.28% hits; AID 492972, 2010; recombinant PAFAH1B3, FP-rhodamine probe;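 active means inhibition above the screen-wide average of all tested compounds plus 3 SD, cut at about 25% in these data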;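 further: 0% = enzyme with DMSO only and 100% = wells lacking PAFAH1B3 protein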
# PAFAH1B2 inh: PAFAH1B2 enzyme inhibitors, primary screen, biochemical, fluorescence polarization, human. Platelet-activating factor acetylhydrolase IB subunit alpha2 (Homo sapiens), P68402. recombinant PAFAH1B2, FP-rhodamine activity probe. inhibition, % at 3.39 µM. 340,000 compounds, 1.2% hits. AID 492953, 2010;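 active means inhibition above the mean of all tested compounds plus 3 SD, cut at about 24% in these data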;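 further: 0% = enzyme with DMSO and 100% = wells lacking PAFAH1B2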
# Target sequence (P68402 whole entry, looked up): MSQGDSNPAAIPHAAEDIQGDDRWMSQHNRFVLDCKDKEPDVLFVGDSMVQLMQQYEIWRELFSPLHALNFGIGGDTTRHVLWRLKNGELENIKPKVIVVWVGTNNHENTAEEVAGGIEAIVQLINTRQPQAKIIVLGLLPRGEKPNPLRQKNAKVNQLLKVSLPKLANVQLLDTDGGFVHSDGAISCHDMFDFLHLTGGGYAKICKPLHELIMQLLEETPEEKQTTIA
# Fam108b confirm: mouse Fam108b serine hydrolase inhibitors, confirmation, counter-screen for RBBP9 inhibitor project, biochemical, fluorescence polarization, triplicate. shares compounds with Fam108B inh. recombinant Fam108b, FP-Rh probe fluorescence polarization. inhibition, % at 9.51 µM. 930 compounds, 44% hits. AID 1978, 2009;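 active means inhibition above a limit from the primary screen, the mean over all compounds plus 3 SD, cut at about 19% in these data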;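 further: 0% = median of active Fam108b wells and 100% = catalytically dead S170A mutant; inhibitors free the probe so polarization falls as inhibition rises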
# Fam108b inh: inhibition of mouse Fam108b by HTS hits, late-stage follow-up, biochemical, gel-based ABPP, soluble recombinant form; inhibition, % at 20 µM; shares compounds with Fam108B inh; AID 588649, 2011; 260 compounds, 44% hits; fluorophosphonate probe; in the data active means inhibition above about 40%
# pPAFAH FP conf: pPAFAH (PLA2G7) enzyme inhibitors, confirmation, biochemical, fluorescence polarization, human; 2,300 compounds, 72% hits; shares compounds with pPAFAH FP inh; inhibition, % at 3.39 µM; recombinant pPAFAH, FP-Rh probe fluorescence polarization;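 active means mean inhibition of the triplicate above the hit cutoff set for the earlier primary screen, cut at about 25% in these data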;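 further: 0% = enzyme with DMSO and 100% = wells lacking pPAFAH enzyme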
# PAFAH1B3 conf FP: PAFAH1B3 enzyme inhibitors, confirmation, biochemical, fluorescence polarization, human; AID 493032, 2011; recombinant PAFAH1B3, FP-Rh activity-based probe; inhibition, % at 3.39 µM; shares compounds with PAFAH1B3 FP inh; 390 compounds, 30% hits;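 active means average inhibition over triplicate runs above the hit cutoff set in the earlier primary screen, cut at about 25% in these data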;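 further: 0% = enzyme with DMSO and 100% = wells lacking PAFAH1B3 protein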
# An asterisk follows results filed as active; · = no result given.
SMILES,Fam108B inh,pPAFAH FP inh,PAFAH2 FP inh,PME-1 inh,PAFAH1B3 FP inh,PAFAH1B2 inh,pPAFAH FP conf,others
C[C@@]12N[C@@H](Cc3ccccc31)c1ccccc12,-0.4,1.6,-2.0,-1.4,7.2,-1.0,·,
CCOc1ccccc1-n1c(O)c(C=Nc2ccc(N(CC)CC)cc2)c(=O)[nH]c1=O,-0.5,43.6*,-0.6,4.7,4.1,3.1,5.1,
Oc1ccc(Cl)c(Cl)c1Cl,·,1.7,4.7,5.0,-1.1,1.5,·,
Cc1nn(CC(C)C)c(Cl)c1C(=O)NC1CCCCC1,·,·,3.2,·,-0.1,-0.2,·,
Cc1cc(OCC(=O)NCc2cccnc2)c2c3c(c(=O)oc2c1)CCCC3,-0.3,2.3,5.5,4.6,12.7,0.4,·,
O=C1CN=C(c2ccccc2)c2oc3ccc(Br)cc3c2N1,-0.9,5.7,0.0,-3.4,5.4,6.4,·,
CCN1C(=O)C(=C/C=C/c2ccco2)C(=O)N(CC)C1=S,-40.0,-27.6,-58.4,-69.2,-87.5,-41.6,·,
O=C1NC(=O)N(Cc2ccco2)C(=O)/C1=C/c1ccc(-c2cccc([N+](=O)[O-])c2)o1,15.7,66.2*,36.6*,-2.4,5.8,3.6,35.7*,
O=C(c1ccc2nc(-c3ccco3)c(-c3ccco3)nc2c1)N1CCC2(CC1)OCCO2,23.4*,61.5*,18.4,-6.3,20.7,14.2,3.1,Fam108b confirm=8.6
COc1ccc(N2C(=O)NC(=O)/C(=C/c3ccc([N+](=O)[O-])s3)C2=O)cc1,9.5,44.4*,·,-4.5,·,·,46.6*,
CCCC(C)CC1(CCO)C(=O)NC(=S)NC1=O (configuration not stated),·,·,1.8,·,8.3,12.8,·,
C[C@]12CC[C@H](O)CC1=CCC1C2CC[C@]2(C)C(=O)[C@H](Br)CC12 (some centres not stated),·,-2.7,9.6,·,17.9,3.9,·,
CCN(CC)c1ccc(N=Cc2c(O)n(-c3ccccc3)c(=O)[nH]c2=O)cc1,-0.2,48.7*,4.5,-0.3,2.1,3.4,-3.7,
O=C(COC(=O)Cc1ccccc1)NC12CC3CC(CC(C3)C1)C2,0.6,35.3*,54.8*,-0.5,3.1,10.5,41.3*,
Cc1c2cnn(CC(=O)N3CCC4(CC3)OCCO4)c(=O)c2c(C)n1Cc1cccc(Cl)c1,3.5,4.7,2.0,-6.1,0.8,1.0,·,
CCOc1ccc(-n2c(O)c(C=Nc3ccc(N(CC)CC)cc3)c(=O)[nH]c2=O)cc1,1.4,3.1,2.9,-4.2,7.0,2.7,·,
NP(=O)(OCCCCc1ccccc1)Oc1ccccc1Cl (configuration not stated),-3.1,70.5*,30.6*,41.4*,45.6*,98.7*,74.3*,
COc1ccc(N2C(=O)NC(=O)/C(=C\c3ccc([N+](=O)[O-])s3)C2=O)cc1,16.4,37.5*,26.8,-4.6,23.6,21.2,35.0*,
Nc1c(C(=O)NCc2ccco2)c2nc3ccccc3nc2n1Cc1ccccc1,-2.5,9.1,5.3,6.3,1.9,-1.8,·,
CCOP(=O)(Cc1cc(C(=O)CC)c(C)o1)OCC,-2.8,0.9,·,3.5,·,·,·,
CN1C(=O)/C(=C/c2cccn2-c2ccc3ccccc3c2)C(=O)NC1=S,11.2,39.5*,39.1*,2.4,9.5,38.8*,13.0,
O=C1NC(=S)NC(=O)C1=Cc1cccn1-c1ccc(O)cc1,·,·,25.4,·,5.3,5.5,·,
O=C1CC(=O)N(c2cccc(C(F)(F)F)c2)C(=O)N1,-1.8,2.5,-0.2,-2.5,7.4,3.9,·,
CCN(CC)c1ccc(N=Cc2c(O)[nH]c(=O)[nH]c2=O)cc1,-0.7,45.4*,11.2,8.3,5.4,1.2,3.4,
COC(=O)C1=C(c2ccc(OC)c(OC)c2)C[C@@H]2CC[C@H]1N2C(=O)NC(C)C,·,0.9,6.3,-2.2,-2.7,0.0,·,
SMILES,Fam108B inh,pPAFAH FP inh,PAFAH2 FP inh,PME-1 inh,PAFAH1B3 FP inh,PAFAH1B2 inh,pPAFAH FP conf,others
COc1ccccc1N1C(=O)NC(=O)/C(=C/c2ccc([N+](=O)[O-])s2)C1=O,24.5*,51.2*,·,-1.3,·,·,41.8*,
CCN(CC)c1ccc(N=Cc2c(O)n(-c3ccccc3C)c(=O)[nH]c2=O)cc1,-3.3,38.5*,5.7,6.4,8.5,-7.7,7.4,
O=P(NS(=O)(=O)c1ccccc1)(Oc1ccccc1)Oc1ccccc1,-1.5,-0.8,5.1,-2.1,7.0,23.3,·,
O=C(Cn1ncc2c3ccccc3n(Cc3cccc(Cl)c3)c2c1=O)N1CCC2(CC1)OCCO2,3.3,40.4*,19.4,-10.0,13.7,4.9,36.9*,
CC(C)N1C(=O)/C(=C/C=C/c2ccco2)C(=O)N(Cc2ccco2)C1=O,-0.7,38.0*,21.8,-16.4,-0.7,3.5,0.8,
COC(=O)c1nc(-c2ccc3c(n2)C(=O)C(N)=C(OC)C3=O)c(N)c(-c2ccc(OC)c(OC)c2O)c1C,48.8*,12.3,22.4,65.9*,70.3*,23.5,·,Fam108b confirm=62.7*;Fam108b inh=0.0;PAFAH1B3 conf FP=66.8*
O=C(O)c1cccc2c1NC(C(=O)O)C1CC(Sc3ccccc3[N+](=O)[O-])C(Cl)C21 (configuration not stated),74.8*,95.7*,81.7*,17.6,49.2*,30.8*,78.8*,Fam108b confirm=53.6*;Fam108b inh=0.0
